According to PubChem BioAssay (NCI):
The panel holds about 83,000 compounds, 20% with a hit somewhere; the sample as a whole holds those more often.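 Compound tested at a single concentration for 48 hours in 96-well plates; a percent growth value below 10 was scored as active.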 Values without a mark were called inactive. Calls of active or inactive are those of the source.

Assays:
Assay in all cases: NCI-60 one-dose screen, 48 h (100 = growth as untreated, 0 = no growth, -100 = all killed)
Settings in all cases: 10 µM unless noted
[1] = tested on: HCT-15 colon
[2] = tested on: HT29 colon
[3] = tested on: SNB-75 CNS
[4] = tested on: SNB-19 CNS
[5] = tested on: U251 CNS
[6] = tested on: PC-3 prostate
[7] = tested on: SK-MEL-5 melanoma
[8] = tested on: UACC-62 melanoma
[9] = tested on: LOX IMVI melanoma
[10] = tested on: SK-MEL-28 melanoma
[11] = tested on: SK-MEL-2 melanoma
[12] = tested on: EKVX NSCLC
[13] = tested on: SN12C renal
[14] = tested on: UO-31 renal
[15] = tested on: TK-10 renal
[16] = tested on: ACHN renal
[17] = tested on: CAKI-1 renal
[18] = tested on: A498 renal
[19] = tested on: CCRF-CEM leukemia
[20] = tested on: MOLT-4 leukemia

Row | SMILES | growth [1] | growth [2] | growth [3] | growth [4] [%] | growth [5] [%] | growth [6] | growth [7] | growth [8] [%] | growth [9] | growth [10] [%] | growth [11] [%] | growth [12] [%] | growth [13] [%] | growth [14] [%] | growth [15] [%] | growth [16] | growth [17] [%] | growth [18] | growth [19] | growth [20]
1 | COc1cc(C)c(Cl)cc1C1=NN(c2ccc(S(N)(=O)=O)cc2)C(/C=C/c2ccccc2)C1 (stereo not given) | 35.1% | 23.2% | 65.2% | 38.6 | 18.3 | 7.54% (active) | 64.9% | 39.8 | 51.6% | 88.1 | 74.6 | 49.3 | 20.6 | 44.9 | 46 | 15% | 59.5 | 64.4% | 54.5% | 49.9%
2 | COc1cc(NCC(O)CN(CC(C)C)CC(C)C)c2ncccc2c1 (stereo not given) | 80.1% | 77.9% | 82.8% | 90.1 | 80.7 | 58.6% | 86.1% | 76.9 | 83.6% | 75.3 | 100 | 93.2 | 84.6 | 88.6 | 113 | 87.6% | 99.2 | 70% | 57.8% | 74.9%
3 | COc1ccc2[nH]cc(C3(c4c[nH]c5ccc(OC)cc45)C(=O)Nc4ccc(Cl)cc43)c2c1 | 69.1% | 44.9% | 39.7% | 82.3 | 72.2 | 15% | 89.2% | 73 | 45% | 95.3 | 90.7 | 43.5 | 91.8 | 46.3 | 107 | 76% | 62.2 | 73.8% | 15.8% | 5.75% (active)
4 | O=C(c1ccccc1)c1cccc(C(Br)Br)c1 | 73.4% | 63.5% | 73.9% | 83.6 | 88.9 | 91.8% | 74% | 81.1 | 80.6% | 93.2 | 74.5 | 107 | 89.7 | 74.1 | 78.9 | 91% | 78.2 | 77.2% | 103% | 81.5%
5 | CC1=C(/C=C/C(C)=C/C=C(C(=O)O)\C(C)=C\C(=O)O)C(C)(C)CCC1 | 105% | 96.8% | 87.5% | 97.8 | 94.6 | 91.3% | 111% | 96.9 | 94.9% | 114 | 94.7 | 124 | 92 | 92.7 | 98 | 99.9% | 117 | 91.2% | 93.3% | 86.3%
6 | CCN1C(=O)N(CC)C2C1N=C(SC)N2/N=C/C=C/c1ccccc1OC (stereo not given) | 7.58% (active) | 3.96% (active) | 44.6% | 15.4 | 16.1 | 18.4% | 0.74% (active) | 30.5 | 14.6% | 51.5 | 26.5 | 23.4 | 26.5 | 41.8 | 46.8 | 23.2% | 25 | 15.1% | 12.5% | 14.7%
7 | COc1cc2c(c(OC)c1O)C(=O)C(OC)C(c1ccc(O)c(O)c1)O2 (stereo not given) | 3.6% (active) | 46.8% | -8.14% (active) | 21 | 15.4 | -22.3% (active) | -23.6% (active) | 29.3 | 12.9% | 56.2 | 46.9 | 46.8 | 26.6 | 44.8 | 66.1 | 21.6% | 28.4 | -18.3% (active) | -5.15% (active) | 9.18% (active)
8 | O=C(CSc1nnc(Cc2ccccc2Nc2c(Cl)cccc2Cl)n1-c1ccccc1)N1N=C(c2ccc3ccccc3c2)CC1c1ccc(Cl)cc1 (stereo not given) | 98.9% | 86.2% | 81% | 95.1 | 98.3 | 87.1% | 104% | 87.6 | 94% | 112 | 103 | 93.5 | 96.6 | 80 | 95.5 | 109% | 92.7 | 102% | 113% | 98.4%
9 | O=c1c2cc(Cl)ccc2oc2ccc(OCCCCCN3CCCCCC3)cc12 | 30% | 5.64% (active) | 92.3% | 91.5 | 69.2 | 83.2% | 62.9% | 85.4 | 73.2% | 107 | 96.5 | 89.6 | 80.9 | 78.6 | 89.2 | 110% | 94.6 | 68.9% | 60.5% | 48.5%
10 | Cc1ccccc1NC(=O)c1sc2nc3c(cc2c1N)C(=O)CCC3 | 32.8% | 21.1% | 13.1% | 46.1 | 49 | 30.3% | 18.6% | 36.9 | 47.4% | 52.8 | 58.6 | 87.5 | 64.5 | 77.5 | 81.2 | 49.3% | 55.4 | 31.3% | 30.3% | 67.5%
11 | COc1cc(C2CC(=O)Nc3c2cnn3C)cc(OC)c1OC (stereo not given) | 107% | 105% | 92% | 108 | 100 | 108% | 105% | 106 | 106% | 119 | 113 | 119 | 114 | 90.7 | 117 | 108% | 106 | 113% | 114% | 102%
12 | Nc1c(C(=O)Nc2cccc(Cl)c2)sc2nc3c(cc12)C(=O)CCC3 | 32.4% | 23.9% | 25.9% | 38.2 | 46.4 | 29.1% | 27.2% | 43.7 | 46.1% | 51.4 | 69.7 | 58.2 | 54.4 | 57.1 | 65 | 54.2% | 40.3 | 49.3% | 13.5% | 57.1%
13 | O=C(CC(=O)c1cccc(Cl)c1)c1cccc(Cl)c1 | 25.9% | 34.7% | 75.3% | 31.3 | 16.7 | 33.3% | 36.8% | 27.2 | 33.2% | 56 | 60.4 | 20.5 | 23.2 | 42.7 | 46.6 | 31.2% | 23.4 | 79.2% | 11.4% | 21.7%
14 | CC1OC(n2c3ccccc3c3c4c(c5c6ccccc6[nH]c5c32)C(=O)N(CCN2CCOCC2)C4=O)CC(O)C1O (stereo not given) | 26.5% | 13.4% | 5.86% (active) | 21.5 | 10.4 | 34% | 5.46% (active) | 21.1 | 2.7% (active) | 67.6 | 99.7 | 56.7 | 19.8 | 25.5 | 58.5 | 8.9% (active) | 14.9 | 47.5% | 27% | 6.7% (active)
15 | COc1cc(CN(c2ccc(C)cc2)C2OC(=O)c3ccccc32)cc(OC)c1OC (stereo not given) | 6.19% (active) | 18.9% | 6.43% (active) | 38.6 | 32.3 | 51.8% | 19.9% | 45.9 | 42.7% | 51.8 | 55 | 71.8 | 50.1 | 59.7 | 93.3 | 56.3% | 49.3 | 51.7% | 11.5% | 17.9%
